Source: the supplement of paper PMC6288085
Counter-ions that a name gives are not always drawn. ± gives the uncertainty stated by the source.

tested on: Caenorhabditis elegans N2; test: food intake (mean delta OD600 / animal over 72 h) with 50 uM loxapine co-treatment (OD600 units per animal); higher = more food eaten (less suppression of loxapine-induced hyperphagia); conditions: first compound 33 µM, loxapine concentration 50 µM
Protocol: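 C. elegans N2 adults (FUDR-sterilised, day 1) in 96-well plates fed gamma-irradiated bacteria. Each library drug (MedChemExpress FDA-approved library) at 33 uM was combined with loxapine at 50 uM. Food intake was measured as bacterial clearance: the change in OD600 from day 1 to 72 h, normalised per animal (mean over 14-21 wells of about 10-12 worms). Drugs flagged for bacterial lysis or sickness were excluded by the authors.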

Question: For `C[C@]12CCC(=O)C(O)=C1CC[C@@H]1[C@@H]2CC[C@]2(C)C(=O)CC[C@@H]12` [formestane] + CN1CCN(C2=Nc3ccccc3Oc3ccc(Cl)cc32)CC1 [loxapine], which food intake is on record?
Answer: The food intake was 0.0217 ± 0.0021.

Question: `COc1cc2c(cc1OC)C1CC(=O)C(CC(C)C)CN1CC2` (configuration not stated) [tetrabenazine] + CN1CCN(C2=Nc3ccccc3Oc3ccc(Cl)cc32)CC1 [loxapine] was tested. Which food intake did it give?
Answer: The food intake was 0.0274 ± 0.017.

Question: With `O=C(N/N=C/c1ccc([N+](=O)[O-])o1)c1cc([N+](=O)[O-])cc([N+](=O)[O-])c1O` [nifursol] + CN1CCN(C2=Nc3ccccc3Oc3ccc(Cl)cc32)CC1 [loxapine] as the compound, how does the food intake read?
Answer: Its food intake is 0.0249 ± 0.0032.

Question: How did the food intake turn out when `CN1[C@@H]2CC(O)C[C@H]1[C@@H]1O[C@@H]12` (some centres not stated) [scopine (hydrochloride)] + CN1CCN(C2=Nc3ccccc3Oc3ccc(Cl)cc32)CC1 [loxapine] was run?
Answer: Its food intake is 0.00616 ± 0.012.

Question: With `CCCCCCCCCCC(=O)O[C@H]1CC[C@H]2[C@@H]3CCC4=CC(=O)CC[C@]4(C)[C@H]3CC[C@]12C` [testosterone (undecanoate)] + CN1CCN(C2=Nc3ccccc3Oc3ccc(Cl)cc32)CC1 [loxapine] as the compound, how does the food intake read?
Answer: The food intake was 0.0238 ± 0.0023.

Question: `COc1ccc(CN2CCNCC2)c(OC)c1OC` [trimetazidine (dihydrochloride)] + CN1CCN(C2=Nc3ccccc3Oc3ccc(Cl)cc32)CC1 [loxapine] was tested. Which food intake did it give?
Answer: Its food intake is 0.0224 ± 0.003.

Question: How did the food intake turn out when `CCC1(c2cccc(O)c2)CCCCN(C)C1` (configuration not stated) [meptazinol (hydrochloride)] + CN1CCN(C2=Nc3ccccc3Oc3ccc(Cl)cc32)CC1 [loxapine] was run?
Answer: The food intake was 0.0231 ± 0.0039.

Question: Which food intake does the source give for `Oc1cccc2cccnc12` [8-hydroxyquinoline] + CN1CCN(C2=Nc3ccccc3Oc3ccc(Cl)cc32)CC1 [loxapine] here?
Answer: Its food intake is 0.0224 ± 0.0032.

Question: With `Cc1ccc(O)cc1.Cc1cccc(O)c1.Cc1ccccc1O` [cresol] + CN1CCN(C2=Nc3ccccc3Oc3ccc(Cl)cc32)CC1 [loxapine] as the compound, how does the food intake read?
Answer: The food intake was 0.0212 ± 0.0037.

Question: With `C[N+](C)(C)CCCCCCCCCC[N+](C)(C)C` [decamethonium (bromide)] + CN1CCN(C2=Nc3ccccc3Oc3ccc(Cl)cc32)CC1 [loxapine] as the compound, how does the food intake read?
Answer: Its food intake is 0.0222 ± 0.0054.

Question: Which food intake does the source give for `O=[N+]([O-])C(Br)(CO)CO` [bronopol] + CN1CCN(C2=Nc3ccccc3Oc3ccc(Cl)cc32)CC1 [loxapine] here?
Answer: The food intake was 0.0259 ± 0.0077.

Question: `C=CCN1CC[C@]23c4c5ccc(O)c4O[C@H]2C(=O)CC[C@@]3(O)[C@H]1C5` [naloxone (hydrochloride)] + CN1CCN(C2=Nc3ccccc3Oc3ccc(Cl)cc32)CC1 [loxapine] was tested. Which food intake did it give?
Answer: Its food intake is 0.0254 ± 0.0053.
